Sampled rows, rich in hits. Any-hit rate of the full collection: about 13%.
RAM inhibit: inhibitors of the yeast RAM network, primary screen, dse1pr::URA3 reporter, 5-FOA selection. S. cerevisiae dse1pr::URA3 reporter, 5-FOA growth OD615, 2 d; analog-sensitive cbk1-as2 kinase mutant strain. inhibition, % at 50 µM. 1.8% of 190,000 active;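 active = inhibition above a set limit, 3 SD over mean compound inhibition, cut at about 8.4% in these data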;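 note: inhibition rescues growth on 5-FOA so higher OD means more RAM inhibition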
CHOP inhibitor: inhibitors of CHOP promoter induction, primary screen, cell-based, unfolded protein response, luciferase reporter; CHO-K1 CHOP-promoter luciferase, tunicamycin-induced, 15-18 h; inhibition, % at 10 µM; 3.8% of 220,000 active; AID 2732, 2010;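 active = compounds that reduced the stress-induced luciferase reporter signal by more than about 70% of percent inhibition, limit read from the data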
L major viab: Leishmania major promastigote growth inhibition, primary screen. Leishmania major promastigotes, resazurin fluorescence viability. 9% of 200,000 active. AID 1063, 2008. inhibition, % at 10 µM; in the data active = inhibition above about 50%;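 note: promastigotes grown with compound for 44 hours at 28 °C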
WT yeast gro inh: growth inhibition of WT strain, primary screen, mitochondrial fusion inhibitor project, WT and mutant strains, chemical genetic; inhibition, % at 10 µM; mitochondrial fusion phenotypic screen; 2.1% of 190,000 active; in the data active = inhibition above about 58%; tested in S. cerevisiae
Each line names hits and unclear results; the compound was inactive in the other large screens.

CCN(CC)CCOc1cccc(C(C)C)c1	L major viab 83
Cc1nc2ccc(Cl)cc2nc(C)/c1=N\O	none
Cn1cc(CN2C[C@]3(C)C[C@H]2CC(C)(C)C3)c(-c2ccc3c(c2)OCCO3)n1	none
O=C(Nc1cccc(NC(=O)C2CCCO2)c1)c1ccco1 (stereo not given)	none
CN1CCC=C(C(=O)N2c3ccccc3Sc3ccc(Cl)cc32)C1	none (no result: RAM inhibit, L major viab, WT yeast gro inh)
COc1cccc(NC(=O)CN2CCC(C)CC2)c1	none
C=CCN(C(=O)c1cccc(S(=O)(=O)N2CCN(C)CC2)c1)c1nc(-c2ccccc2)cs1	WT yeast gro inh 59
Cc1ccc(Cn2ccc(NC(=O)c3cc(CC(C)C)on3)n2)cc1	CHOP inhibitor 76
CCOc1ccc(Nc2nc(Nc3ccc(O)cc3)nc(C)c2[N+](=O)[O-])cc1	CHOP inhibitor 80
Cc1ccc(CN=Cc2[nH]c3ccc(Br)c(Cl)c3c2O)cc1	WT yeast gro inh 64
CCOc1ccc(S(=O)(=O)N2CCCCC2)c(C)c1C	L major viab 82
Cc1nc2c(C(=O)NCc3cccs3)cnn2c(C)c1Cc1ccccc1	L major viab 54.4
Nc1ccccc1Nc1cc(-c2cccc(Cl)c2)nn1-c1ccccc1	CHOP inhibitor 86, WT yeast gro inh 75
COc1ccccc1N(C)S(=O)(=O)c1ccc(C(=O)OCC(=O)N(C(C)C)C(C)C)cc1	L major viab 100
Cc1ccc(S(=O)(=O)N(C)c2ccc(C(=O)N3CCc4ccccc4C3)cc2)cc1	none
Nc1ncnc(Nc2ccc(F)cc2)n1	L major viab 57
C=CCN(C(=O)CSC1=NC(=O)CN1C(C)=O)c1nc(C)c(-c2ccccc2)s1	CHOP inhibitor 95, L major viab 89
CCOc1ccc(C(=O)NC(=S)NC2CCCC2)cc1[N+](=O)[O-]	CHOP inhibitor 71.4, L major viab 57.9
Cc1nnc(C)n1N	none
CC(CCc1ccccc1)NC(=O)Cc1ccc([N+](=O)[O-])cc1 (stereo not given)	L major viab 65
CNc1cc(N2CCCC2)ccc1[N+](=O)[O-]	none
CS(=O)(=O)NN1C(=O)c2ccccc2NC1c1cccs1 (stereo not given)	none
Cc1ccc(C(=O)Nc2ccc3c(c2)CCC3)cc1S(=O)(=O)N1CCOCC1	none
CCCCN(CCCNC(=O)CN1C(=O)COc2ccccc21)c1ccccc1	CHOP inhibitor 73.8
CCCc1nn(C)c(C(=O)Nc2ccc(Cl)cc2)c1Cl	none
CCOC(=O)c1c(C)nc2c(c1-c1ccccc1)C(=O)CC(C)(C)C2	none
NNC(=O)c1ccc(CSc2nc3ccccc3[nH]2)cc1	none
CCN(CC)S(=O)(=O)c1cccc(NC(=O)COC(=O)/C=C/c2ccco2)c1	L major viab 57.3
N#Cc1ccc(OCCOCCNC2CCCC2)cc1	L major viab 81
CSc1cccc(NC(=O)/C=C/c2cccc(Cl)c2)c1	RAM inhibit 9.1, WT yeast gro inh 83
O=C(COC(=O)CCC(=O)c1cccs1)Nc1ccccc1[N+](=O)[O-]	none
NS(=O)(=O)c1ccc(CCNC(=O)/C=C/c2cccc([N+](=O)[O-])c2)cc1	none
N#Cc1c(NC(=O)CSc2ncn[nH]2)sc2c1CCCCC2	CHOP inhibitor 91
COc1ccc(C(=O)N/C=C/n2cnc3cc(C(F)(F)F)ccc32)cc1	none (no result: RAM inhibit, L major viab, WT yeast gro inh)
Cc1ccc(CSc2nc3c(c(N(C)C)n2)CCCC3)cc1	WT yeast gro inh 78
CCOC(=O)c1ccc(-n2c(CN3CCN(CC)CC3)nc3ccc([N+](=O)[O-])cc3c2=O)cc1	none
O=C(NCc1ccco1)c1ccc([N+](=O)[O-])o1	L major viab 63
O=C(COc1ccc(Br)cc1Br)NC(=O)NC1CCCC1	CHOP inhibitor 87.2
CC(C)(C)c1ccc(C(=O)CC(=O)c2cc(Cl)ccc2O)cc1	RAM inhibit 10, L major viab 99, WT yeast gro inh 65
CCN(CC)S(=O)(=O)c1ccc2nc(NC(=O)c3ccco3)sc2c1	none
COc1ccc(NS(=O)(=O)c2cccc(C(=O)O)c2)cc1	none
Cc1ccc(C(=O)c2cc([N+](=O)[O-])ccc2N2CCN(C)CC2)cc1	none
COc1cccc(-n2c(CN3CCN(c4ccccc4)CC3)nc3ccc([N+](=O)[O-])cc3c2=O)c1	L major viab 63
Cc1cc(C)n2ncc(/C(N)=N/OC(=O)Nc3ccc(Cl)cc3)c2n1	none (no result: RAM inhibit, L major viab, WT yeast gro inh)
O=C(CCNC(=O)c1ccccc1Cl)Nc1cccc(C(F)(F)F)c1	L major viab 65.2
O=C(c1c(F)c(F)c(F)c(F)c1F)N(Cc1ccccc1)Cc1ccccc1	WT yeast gro inh 66.3

High-throughput results deposited in PubChem by several laboratories.
